In PubChem BioAssay (EPA / NIEHS) one finds outcome and AC50 data, which are given here for 40 molecules.

The structures appear in SMILES notation. The source made the active and inactive calls. How the source made its calls: active means hit-call score of the fitted dose curve at least 0.9, where 1 is the maximum; inactive means score below 0.9.

Read-out in the assay: Vascular cell adhesion molecule 1 (VCAM1), VCAM1 (gene 7412)
Description: BSK_hDFCGF_VCAM1: BioMAP Diversity Plus: hDFCGF Assay for Vascular cell adhesion molecule 1 (VCAM1) Biomarker Activity (AID 2283065). To be noted: primary human foreskin fibroblasts; actives raise or lower the signal. On the procedure:
BSK_hDFCGF is a cell-based, multiplexed-readout assay that uses foreskin fibroblast, a human skin primary cell, with measurements taken at 24 hours after chemical dosing in a 96-well plate.BSK_hDFCGF_VCAM1 is an assay component measured in the BSK_hDFCGF assay. It measures VCAM-1 antibody related to regulation of gene expression using ELISA technology.Data from the assay component BSK_hDFCGF_VCAM1 was analyzed into 1 assay endpoint. This assay endpoint, BSK_hDFCGF_VCAM1, was analyzed with bidirectional fitting relative to DMSO as the negative control and baseline of activity. Using a type of binding reporter, gain or loss-of-signal activity can be used to understand changes in the signaling as they relate to the gene VCAM1. Furthermore, this assay endpoint can be referred to as a primary readout, because this assay has produced multiple assay endpoints where this one serves a signaling function. To generalize the intended target to other relatable targets, this assay endpoint is annotated to the cell adhesion molecules intended target family, where the subfamily is Immunoglobulin CAM.
The levels of cell surface (or secreted, indicated by the prefix "s") biomarker endpoints were measured by ELISA. Overt cytotoxicity to cells in confluent adherent cultures (all systems other than the BT system) was assessed by measuring total protein levels using sulforhodamine B (SRB) staining in parallel cultures at the time of biomarker measurements, indicated as SRB endpoints. For proliferation assays for adherent cell types, individual cell types are cultured at sub-confluence and relative cell numbers quantified by SRB staining at time points optimized for each system (48 h: 3C and CASM3C systems; 72 h: BT and HDF3CGF systems; 96 h: SAg system). SRB was performed by staining cells with 0.1% SRB after fixation with 10% TCA and reading wells at 560 nm.Viability and proliferation of PBMC (T cells) was quantified by Alamar Blue reduction for the SAg and BT systems. For PBMC viability (referred to as PBMC Cytotoxicity within the assay endpoint names), cells were plated (75,000/well in a 96-well plate) and then chemical samples added for 1 h before addition of activators, SEB and TSST-1 (20 ng/mL final concentration each). Cells were incubated for 90 h. Then, Alamar Blue (20 uL/well) (Invitrogen, Cat DAL1100) was added for 6 h, and the plates were read with a fluorescence microplate reader at 546/580 nm (excitation/emission). For PBMC proliferation, cells were plated and activated as above but incubated for only 16 h prior to addition of Alamar Blue. Plates were read after 6 h.
Turning to `CC(C)COC(=O)CCCCC(=O)OCC(C)C`, the outcome was inactive.

For `O=C(O)CC(O)(CC(=O)O)C(=O)O`, the outcome was inactive.

For the molecule `Cc1cc(Cc2ccc(N)c(C)c2)ccc1N`, the outcome was inactive.

For `O=C1c2c(O)cccc2Cc2cccc(O)c21`, the AC50 (in general, the concentration at which the activity in the assay is half-maximal) was 20 µM (active).

Consider `C/C=C/C=C/C(=O)O`, for which the result was inactive.

As to `COC(=O)[C@H]1[C@H]2C[C@@H]3c4[nH]c5cc(OC)ccc5c4CCN3C[C@H]2C[C@@H](OC(=O)c2cc(OC)c(OC)c(OC)c2)[C@@H]1OC`, the outcome was inactive.

As for `CCCCCCCCCC[N+](C)(C)[O-]`, the outcome was inactive.

With `CC(=O)CC(c1ccccc1)c1c(O)c2ccccc2oc1=O` (stereo not given), the result was inactive.

Take `C/C=C/c1ccc(OC)cc1`: the outcome was inactive.

With `CC(C)c1cccc(C(C)C)c1NC(=O)NS(=O)(=O)c1cc(C(C)(C)O)co1`, the outcome was inactive.

For `CC1(C)C(=O)NC(=O)N1CO`, the outcome was inactive.

For the molecule `CCCCC(CC)CO` (stereo not given), the result was inactive.

Regarding `CC(C)OC(=O)C(C)(C)Oc1ccc(C(=O)c2ccc(Cl)cc2)cc1`, the outcome was inactive.

With `O=C(N[C@@H](c1ccccc1)[C@@H]1CCCCN1)c1cccc(C(F)(F)F)c1Cl`, the result was inactive.

Consider `O=[Si]=O`, for which the result was inactive.

With `CCc1cc(C2=C(C(=O)O)N(c3ccccc3C(F)(F)F)S(=O)(=O)c3ccccc32)cc2c1OCO2`, the result was inactive.

Consider `O=C1OC(c2ccc(O)cc2)(c2ccc(O)cc2)c2ccccc21`, for which the AC50 is 31.2 µM (active).

Regarding `CCCC(=O)O`, the result was inactive.

In the case of `OCC(O)CO`, the result was inactive.

For `CCC(C)N(C)C(=O)c1cc2ccccc2c(-c2ccccc2Cl)n1` (stereo not given), the outcome was inactive.

On to `CCCCCCCCCCCCCCOS(=O)(=O)O`, for which the AC50 was 7.85 µM (active).

Turning to `CC(=O)S[C@H](C(=O)N[C@H]1Cc2ccccc2[C@H]2CCC[C@@H](C(=O)O)N2C1=O)C(C)C`, the result was inactive.

For the molecule `O=C1O[C@H]([C@H](O)CO)C(O)=C1O`, the result was inactive.

In the case of `CN(C)CCCN(C)CCCN(C)C`, the outcome was inactive.

As for `c1ccc2occc2c1`, the outcome was inactive.

Take `CCCCCCC(CCCCCCCCCCC(=O)OCC(COC(C)=O)OC(C)=O)OC(C)=O` (stereo not given): the outcome was inactive.

As for `CCCCC(CC)COP(=O)(OCC(CC)CCCC)OCC(CC)CCCC` (stereo not given), the result was inactive.

Turning to `NCCOCCOCCN`, the outcome was inactive.

Take `NC=O`: the result was inactive.

For `Cc1ccc(-c2cc(C(F)(F)F)nn2-c2ccc(S(N)(=O)=O)cc2)cc1`, the outcome was inactive.

Take `CCCCCCCCCCCCCCCCO`: the result was inactive.

With `Cc1ccc(C(C)(C)C)c(O)c1`, the outcome was inactive.

Take `COC(=O)CCC(=O)OC`: the outcome was inactive.

On to `O=C(O)c1cccnc1`, for which the outcome was inactive.

`Nc1nc(Cl)nc2c1ncn2[C@H]1C[C@H](O)[C@@H](CO)O1`: the outcome was inactive.

On to `OCC(CO)n1cnc(-c2ccc(F)cc2)c1-c1ccnc(Oc2ccccc2)n1`, for which the AC50 is 1.8 µM (active).

In the case of `COc1ccc(OC(F)(F)F)cc1CN[C@H]1CCCN[C@H]1c1ccccc1`, the result was inactive.

As for `Cc1cn([C@H]2C=C[C@@H](CO)O2)c(=O)[nH]c1=O`, the result was inactive.

Regarding `C=CCc1ccc(OC)c(OC)c1`, the result was inactive.

As to `CC(C)c1cccc(C(C)C)c1`, the outcome was inactive.
